# Inconclusive results are not listed. Active and inactive are the calls of the source. Unless noted, the call rests on the fitted dose curve.
# Legend:
# [1] = molecular target: Estrogen receptor (Homo sapiens) (UniProt P03372); test: qHTS assay for small molecule antagonists of estrogen receptor alpha signaling (AID 588513; active means well fitted curve in the direction sought with a large enough effect in the signal ratio, with a control signal flat, not every such curve was filed as active; the % refers to the signal ratio; further: on the % scale 0 is the no-effect control and ±100 the full control effect)
# How it was run: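 Antagonist mode: inhibition of 0.5 nM 17-beta-estradiol-driven beta-lactamase reporter in HEK 293 ER-alpha-UAS-bla cells, 18 h at 37C, CCF4 readout after 2 h at RT. Normalised to estradiol and DMSO; titration fitted to Hill.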
# [2] = molecular target: Glucocorticoid receptor (Homo sapiens) (UniProt P04150); test: qHTS assay for small molecule agonists of glucocorticoid receptor signaling (AID 588532; active means well fitted curve in the direction sought with a large enough effect in the signal ratio, with a control signal flat; the % refers to the signal ratio;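 further: 100% = dexamethasone at 0.1 µM and 0% = DMSO only wells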); conditions: HeLa MMTV-bla, beta-lactamase ratio, agonist, 18 h; activation: stronger effect = higher value, percent of dexamethasone control, DMSO zero
# How it was run: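 Stimulation of a glucocorticoid response element-driven beta-lactamase gene was measured in HeLa cells. Responses were scaled between DMSO basal and 0.1 uM dexamethasone, then fitted for half-maximal stimulation.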
# [3] = molecular target: Peroxisome proliferator-activated receptor delta (Homo sapiens) (UniProt Q03181); test: qHTS assay for small molecule agonists of peroxisome proliferator-activated receptor delta signaling (AID 588534);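 further: 0% = DMSO basal wells and 100% = positive control agonist at 10 µM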
# How it was run: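 Agonist-mode beta-lactamase reporter readout (CCF4 dye, 2 h at RT) after 18 h at 37 °C exposure to a titration; Hill-equation fitting gave EC50 and maximal response.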
# [4] = molecular target: Peroxisome proliferator-activated receptor gamma (Homo sapiens) (UniProt P37231); test: qHTS assay for small molecule agonists of peroxisome proliferator-activated receptor gamma signaling (AID 588536; active means well fitted curve in the direction sought with a large enough effect in the signal ratio, with a control signal flat, not every such curve was filed as active; the % refers to the signal ratio;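 further: 0% = DMSO basal wells and 100% = rosiglitazone at 2 µM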)
# How it was run: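 Compound treatment: 16 h, 37 C, HEK293 GeneBLAzer cells. Detection: CCF4, 2 h RT. Values: Hill-fit EC50, efficacy as % of 2 uM rosiglitazone.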
# [5] = molecular target: Retinoic acid receptor RXR-alpha (Homo sapiens) (UniProt P19793); test: qHTS assay for small molecule agonists of retinoid X receptor alpha signaling (AID 588544);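 further: 0% = DMSO basal wells and 100% = reference agonist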
# [6] = qHTS assay for small molecule antagonists of retinoid X receptor alpha signaling (AID 588546; active means well fitted inhibition curve with a large enough effect in the signal ratio, with a control signal flat, not every such curve was filed as active; the % refers to the signal ratio;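 further: cells stimulated with 9-cis-retinoic acid as agonist; on the % scale 0 is the no-effect control and ±100 the full control effect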); conditions: HEK293T RXRa-UAS-bla, beta-lactamase ratio, antagonist mode; measured here: W530 green channel, cytotoxicity proxy
# How it was run: (§1)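 Beta-lactamase reporter inhibition, read as CCF4 fluorescence ratio (ex 405, em 460/530 nm) after 2 h at RT. HEK293T UAS-bla cells, 2500/well, were stimulated with 9-cis-RA at 500 or 100 nM final alongside test compound for 18 h at 37 C.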
# [7] = molecular target: Retinoic acid receptor RXR-alpha (Homo sapiens) (UniProt P19793); test: as above; conditions: HEK293T RXRa-UAS-bla, beta-lactamase ratio, antagonist mode
# How it was run: as §1
# [8] = qHTS assay for small molecule activators of the p53 signaling pathway (AID 651743; active means well fitted activation curve with a large enough effect in the signal ratio, not every such curve was filed as active; the % refers to the signal ratio; further: series mostly up to about 92 µM; % of control where 0% means no effect); conditions: HCT-116 p53RE-bla, beta-lactamase FRET ratio, 16 h; activation: stronger effect = higher value
# How it was run: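 Agonist-mode quantitative HTS in HCT-116 cells carrying a p53-response-element beta-lactamase reporter; 16 h compound treatment at 37 C, then FRET substrate loading for 2 h at room temperature and fluorescence read.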
# [9] = qHTS assay for small molecule activators of the nuclear factor-kappa B (NF-kB) signaling pathway (AID 651749; active means well fitted activation curve with a large enough effect in the signal ratio; the % refers to the signal ratio; further: series mostly up to about 77 µM; % of control where 0% means no effect); conditions: NF-kB-bla ME-180 cells, beta-lactamase FRET ratio, 16 h; activation: stronger effect = higher value
# How it was run: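 Human ME-180 cervical cells with an NF-kB-bla construct; compounds added via 23 nL pin transfer, DMSO as vehicle; incubation 16 hr. Reporter activity measured by FRET disruption.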
# [10] = qHTS assay for environmental chemicals that activate the Aryl hydrocarbon Receptor (AhR) signaling pathway (AID 651777; active means well fitted curve in the direction sought with a large enough effect; an effect the other way counts as inactive or inconclusive; further: % of control where 0% means no effect; nearly all actives have a fitted effect of over 15% in size); conditions: 1A2-DRE human hepatoma cells, luciferase, 24 h; activation: stronger effect = higher value
# How it was run: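 AhR activation is scored as a rise in luciferase from a stable DRE–CYP1A2 promoter construct in human hepatoma cells. Treatment lasts 24 hr at 37 C; detection uses One-Glo after 30 min at room temperature.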
# [11] = molecular target: Peroxisome proliferator-activated receptor alpha (Homo sapiens) (UniProt Q07869); test: qHTS assay for small molecule agonists of the peroxisome proliferator-activated receptor alpha (PPARalpha) signaling pathway (AID 651778; active means well fitted curve in the direction sought with a large enough effect; an effect the other way counts as inactive or inconclusive; further: % of control where 0% means no effect); conditions: PathHunter PPARalpha complementation, chemiluminescence, 6 h; max response: stronger effect = higher value
# How it was run: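 Cells plated at 2,000/well and held overnight at 37 C, 5% CO2, then compound added by pin tool for 6 hr; after PathHunter detection reagent and 60 min at room temperature, chemiluminescence from enzyme complementation was read.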
# [12] = qHTS assay for small molecule agonists of the antioxidant response element (ARE) signaling pathway measured by Nrf2-dependant transcriptional activity (AID 720636; active means well fitted curve in the direction sought with a large enough effect in the repeat runs; an effect the other way counts as inactive or inconclusive;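 further: HepG2 cells with an ARE-driven luciferase reporter; % of control where 0% means no effect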)
# How it was run: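 First, ARE-luc HepG2 cells attached for 6 hr at 37 C in 1% dialyzed FBS medium. Next, compound or DMSO was added and incubated 16 hr. Finally, ONE-Glo reagent was added and luminescence measured after 30 min.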
# [13] = qHTS assay for small molecule agonists of the antioxidant response element (ARE) signaling pathway measured by Nrf2-dependant transcriptional activity - cell viability counter screen (AID 720653; active means well fitted curve in the direction sought with a large enough effect in the repeat runs; an effect the other way counts as inactive or inconclusive; further: on the % scale 0 is the no-effect control and ±100 the full control effect); conditions: ARE-bla HepG2 viability, CellTiter-Glo ATP luminescence, 16 h; max response: stronger effect = lower value
# How it was run: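 ARE-bla HepG2 cells (2,000/well) rested 5 hrs at 37C/5% CO2, then exposed to compounds in DMSO for 16 hrs. Viability was read in the same wells as intracellular ATP by luminescence, 30 min at room temperature after reagent addition.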
# [14] = qHTS assay for cell viability of HEK293 cells (AID 743288; active means well fitted curve in the direction sought with a large enough effect; an effect the other way counts as inactive or inconclusive; further: on the % scale 0 is the no-effect control and ±100 the full control effect; nearly all actives have a fitted effect of over 50% in size); conditions: ATP luminescence (CellTiter-Glo), 18 h; max response: stronger effect = lower value
# How it was run: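 Readout is luciferase-coupled ATP content (CellTiter-Glo luminescence, 30 min room temperature) as a measure of metabolically competent cells. Parental HEK293 cells were plated 5 h or more before compound addition, then treated 18 h at 37 C.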
# [15] = qHTS assay for cell viability of the p53RE-bla HCT-116 cell line (AID 743292; active means well fitted curve in the direction sought with a large enough effect; an effect the other way counts as inactive or inconclusive; further: on the % scale 0 is the no-effect control and ±100 the full control effect; nearly all actives have a fitted effect of over 55% in size)
# How it was run: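 Quantitative high-throughput format: compounds in DMSO were pinned onto p53RE-bla HCT-116 cells (4,000/well) and incubated 16 h at 37 C. Total intracellular ATP, read by CellTiter-Glo luminescence, reflects viable cell number.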
# [16] = molecular target: Nuclear receptor subfamily 1 group I member 2 (Rattus norvegicus) (UniProt Q9R1A7); test: qHTS assay for small molecule activators of the rat pregnane X receptor (rPXR) signaling pathway (AID 651751; call rule not given here; further: 0% is about no effect); conditions: rPXR reporter cells, luciferase (One-Glo), 24 h
# [17] = molecular target: Estrogen receptor (Homo sapiens) (UniProt P03372); test: qHTS assay for small molecule agonists of estrogen receptor alpha signaling (AID 588514); further: nearly all actives have a fitted effect of over 70% in size; further: potency means the concentration at half of the fitted maximal effect;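 on activation: 0% = vehicle only and 100% = reference agonist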
# How it was run: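 EC50 and efficacy came from Hill fits of beta-lactamase reporter signal (CCF4 dye, 2 h at room temperature) scaled between DMSO and 20 nM 17-beta-estradiol. Agonist mode: HEK293 ER-alpha-UAS-bla cells in charcoal/dextran-stripped serum medium, 18 h compound exposure at 37 C.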
# [18] = molecular target: Vitamin D3 receptor (Homo sapiens) (UniProt P11473); test: qHTS assay for small molecule antagonists of vitamin D receptor signaling (AID 588541);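 further: receptor activated by calcitriol during compound treatment; series mostly up to about 77 µM; on the % scale 0 is the no-effect control and ±100 the full control effect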
# How it was run: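 VDR-UAS-bla HEK293T cells (2000/well, 2% charcoal-stripped FBS) were treated with titrated compounds plus 1-alpha,25-dihydroxyvitamin D3 (50 nM or 3 nM final) for 16 h at 37 C. CCF4 beta-lactamase fluorescence was read; Hill fits gave IC50.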
# [19] = molecular target: Vitamin D3 receptor (Homo sapiens) (UniProt P11473); test: qHTS assay for small molecule agonists of vitamin D receptor signaling (AID 588543);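 further: 0% = DMSO basal and 100% = reference agonist control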
# How it was run: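 Agonist-mode beta-lactamase reporter: HEK293T VDR-UAS-bla cells in charcoal-stripped 2% FBS, compound series 16 h 37 C, CCF4 2 h RT. EC50 from Hill fit, scaled against DMSO and 50 nM calcitriol control.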
# [20] = molecular target: Thyroid hormone receptor beta (Homo sapiens) (UniProt P10828); test: qHTS assay for small molecule agonists of thyroid hormone receptor beta signaling (AID 588545)
# How it was run: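 In this cell-based screen, titrated compounds act on HEK 293 cells held in medium with 2% charcoal/dextran FBS, NEAA and pyruvate for 18 hrs at 37 C. Responses are expressed relative to T3 (10 nM) as 100% and basal DMSO as 0%.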
# Retinoic acid receptor RXR-alpha (Homo sapiens), sequence (P19793 whole entry, looked up): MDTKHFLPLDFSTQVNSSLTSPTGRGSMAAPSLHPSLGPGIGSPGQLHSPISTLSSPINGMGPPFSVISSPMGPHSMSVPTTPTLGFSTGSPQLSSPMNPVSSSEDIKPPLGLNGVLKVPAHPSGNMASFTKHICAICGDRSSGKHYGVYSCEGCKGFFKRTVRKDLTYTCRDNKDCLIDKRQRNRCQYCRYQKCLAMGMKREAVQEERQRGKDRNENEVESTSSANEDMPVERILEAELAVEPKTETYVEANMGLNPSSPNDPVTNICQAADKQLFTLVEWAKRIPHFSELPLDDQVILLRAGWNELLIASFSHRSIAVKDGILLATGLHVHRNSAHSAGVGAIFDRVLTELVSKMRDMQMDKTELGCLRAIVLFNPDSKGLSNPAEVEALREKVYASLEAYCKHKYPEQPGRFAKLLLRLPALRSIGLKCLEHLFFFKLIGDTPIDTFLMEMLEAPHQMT
# Peroxisome proliferator-activated receptor gamma (Homo sapiens), sequence (P37231 whole entry, looked up): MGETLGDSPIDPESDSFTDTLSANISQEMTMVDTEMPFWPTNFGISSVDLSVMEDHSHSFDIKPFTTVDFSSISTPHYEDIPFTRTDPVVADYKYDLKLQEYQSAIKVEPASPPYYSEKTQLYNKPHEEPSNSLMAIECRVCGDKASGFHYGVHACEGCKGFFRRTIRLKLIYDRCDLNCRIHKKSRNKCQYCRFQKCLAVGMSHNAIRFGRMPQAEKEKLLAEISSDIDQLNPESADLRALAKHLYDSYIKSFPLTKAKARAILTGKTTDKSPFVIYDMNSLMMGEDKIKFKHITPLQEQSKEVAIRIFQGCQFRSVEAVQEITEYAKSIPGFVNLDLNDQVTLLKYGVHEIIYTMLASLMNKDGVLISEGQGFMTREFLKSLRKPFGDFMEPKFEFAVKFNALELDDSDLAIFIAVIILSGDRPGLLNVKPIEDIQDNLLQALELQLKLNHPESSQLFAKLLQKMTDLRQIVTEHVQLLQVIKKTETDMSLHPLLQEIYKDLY
# Peroxisome proliferator-activated receptor alpha (Homo sapiens), sequence (Q07869 whole entry, looked up): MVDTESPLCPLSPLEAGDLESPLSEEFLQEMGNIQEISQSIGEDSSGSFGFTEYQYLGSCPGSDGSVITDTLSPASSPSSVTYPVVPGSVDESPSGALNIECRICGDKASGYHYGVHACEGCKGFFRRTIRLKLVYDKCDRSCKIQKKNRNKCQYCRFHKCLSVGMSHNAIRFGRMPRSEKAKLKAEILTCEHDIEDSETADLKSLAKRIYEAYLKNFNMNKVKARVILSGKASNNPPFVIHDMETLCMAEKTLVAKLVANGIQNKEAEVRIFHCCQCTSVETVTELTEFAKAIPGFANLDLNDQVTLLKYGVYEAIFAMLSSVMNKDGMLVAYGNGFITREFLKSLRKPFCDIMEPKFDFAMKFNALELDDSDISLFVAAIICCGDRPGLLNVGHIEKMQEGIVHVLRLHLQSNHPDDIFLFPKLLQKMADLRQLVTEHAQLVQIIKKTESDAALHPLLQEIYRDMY
# Nuclear receptor subfamily 1 group I member 2 (Rattus norvegicus), sequence (Q9R1A7 whole entry, looked up): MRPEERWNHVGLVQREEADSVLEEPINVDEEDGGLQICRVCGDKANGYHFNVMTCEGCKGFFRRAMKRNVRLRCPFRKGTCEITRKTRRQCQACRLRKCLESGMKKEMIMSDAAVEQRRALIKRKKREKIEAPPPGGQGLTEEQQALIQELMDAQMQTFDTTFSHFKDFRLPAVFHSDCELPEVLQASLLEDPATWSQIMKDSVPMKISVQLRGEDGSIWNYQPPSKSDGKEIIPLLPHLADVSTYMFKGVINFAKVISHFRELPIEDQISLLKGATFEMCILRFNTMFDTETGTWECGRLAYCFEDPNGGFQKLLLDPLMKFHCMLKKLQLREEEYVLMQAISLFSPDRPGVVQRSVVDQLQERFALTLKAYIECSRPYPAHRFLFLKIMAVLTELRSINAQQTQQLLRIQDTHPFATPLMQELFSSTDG
# Estrogen receptor (Homo sapiens), sequence (P03372 whole entry, looked up): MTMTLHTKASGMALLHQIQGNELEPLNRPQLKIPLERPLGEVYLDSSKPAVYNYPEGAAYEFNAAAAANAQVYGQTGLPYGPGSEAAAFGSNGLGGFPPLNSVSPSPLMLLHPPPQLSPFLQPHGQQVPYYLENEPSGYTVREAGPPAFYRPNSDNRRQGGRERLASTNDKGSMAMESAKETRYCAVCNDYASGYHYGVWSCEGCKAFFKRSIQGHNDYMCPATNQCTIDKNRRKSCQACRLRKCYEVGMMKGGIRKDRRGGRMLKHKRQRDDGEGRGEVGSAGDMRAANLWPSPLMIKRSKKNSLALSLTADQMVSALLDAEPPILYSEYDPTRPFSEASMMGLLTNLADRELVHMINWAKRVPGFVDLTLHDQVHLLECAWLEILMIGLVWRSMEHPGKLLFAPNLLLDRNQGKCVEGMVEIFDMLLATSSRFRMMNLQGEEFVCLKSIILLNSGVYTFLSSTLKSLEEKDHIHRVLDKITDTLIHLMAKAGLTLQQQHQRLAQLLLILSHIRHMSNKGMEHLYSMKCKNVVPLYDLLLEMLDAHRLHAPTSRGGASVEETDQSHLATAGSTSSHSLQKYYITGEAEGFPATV
# Thyroid hormone receptor beta (Homo sapiens), sequence (P10828 whole entry, looked up): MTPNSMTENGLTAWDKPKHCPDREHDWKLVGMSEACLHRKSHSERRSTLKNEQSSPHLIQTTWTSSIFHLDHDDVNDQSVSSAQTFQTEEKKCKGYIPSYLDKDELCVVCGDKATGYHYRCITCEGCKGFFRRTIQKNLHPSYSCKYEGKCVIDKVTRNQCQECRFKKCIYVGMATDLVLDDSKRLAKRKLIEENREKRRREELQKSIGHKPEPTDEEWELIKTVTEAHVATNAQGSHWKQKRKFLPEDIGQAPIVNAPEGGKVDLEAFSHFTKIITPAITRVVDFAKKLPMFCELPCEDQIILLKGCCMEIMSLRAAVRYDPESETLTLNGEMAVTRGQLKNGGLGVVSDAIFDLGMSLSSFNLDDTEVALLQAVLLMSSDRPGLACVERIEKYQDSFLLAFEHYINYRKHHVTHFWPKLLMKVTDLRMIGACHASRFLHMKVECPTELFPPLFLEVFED
# Peroxisome proliferator-activated receptor delta (Homo sapiens), sequence (Q03181 whole entry, looked up): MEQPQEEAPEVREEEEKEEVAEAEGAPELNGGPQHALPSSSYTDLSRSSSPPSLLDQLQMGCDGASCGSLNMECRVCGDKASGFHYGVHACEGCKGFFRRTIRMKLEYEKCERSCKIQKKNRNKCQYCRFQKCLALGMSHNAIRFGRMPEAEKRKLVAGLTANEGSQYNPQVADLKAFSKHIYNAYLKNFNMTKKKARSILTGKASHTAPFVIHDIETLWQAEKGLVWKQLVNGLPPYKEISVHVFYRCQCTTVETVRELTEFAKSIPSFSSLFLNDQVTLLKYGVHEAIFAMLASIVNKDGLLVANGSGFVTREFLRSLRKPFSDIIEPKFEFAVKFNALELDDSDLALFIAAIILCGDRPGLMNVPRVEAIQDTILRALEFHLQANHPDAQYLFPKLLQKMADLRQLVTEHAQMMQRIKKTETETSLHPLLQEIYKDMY
# Glucocorticoid receptor (Homo sapiens), sequence (P04150 whole entry, looked up): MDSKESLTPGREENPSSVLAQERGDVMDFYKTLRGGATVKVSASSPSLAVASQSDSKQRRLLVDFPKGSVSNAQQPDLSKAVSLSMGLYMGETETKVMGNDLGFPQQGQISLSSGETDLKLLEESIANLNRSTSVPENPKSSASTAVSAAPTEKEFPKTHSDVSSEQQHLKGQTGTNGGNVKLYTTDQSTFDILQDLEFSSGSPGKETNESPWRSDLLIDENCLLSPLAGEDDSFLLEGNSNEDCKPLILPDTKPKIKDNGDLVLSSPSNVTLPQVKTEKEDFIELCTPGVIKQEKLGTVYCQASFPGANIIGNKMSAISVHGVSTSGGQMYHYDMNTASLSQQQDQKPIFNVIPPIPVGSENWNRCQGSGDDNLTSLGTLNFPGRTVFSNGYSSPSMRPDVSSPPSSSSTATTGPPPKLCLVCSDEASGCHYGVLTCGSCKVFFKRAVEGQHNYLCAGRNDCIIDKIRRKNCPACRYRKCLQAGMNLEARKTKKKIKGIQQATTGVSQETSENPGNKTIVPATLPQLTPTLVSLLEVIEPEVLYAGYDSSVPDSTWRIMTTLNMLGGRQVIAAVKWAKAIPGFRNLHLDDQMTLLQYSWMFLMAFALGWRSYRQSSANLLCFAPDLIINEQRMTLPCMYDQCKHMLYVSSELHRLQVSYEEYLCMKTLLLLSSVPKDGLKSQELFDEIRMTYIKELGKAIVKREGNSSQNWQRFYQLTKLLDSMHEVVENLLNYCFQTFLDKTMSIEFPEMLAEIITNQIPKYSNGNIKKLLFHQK
# Vitamin D3 receptor (Homo sapiens), sequence (P11473 whole entry, looked up): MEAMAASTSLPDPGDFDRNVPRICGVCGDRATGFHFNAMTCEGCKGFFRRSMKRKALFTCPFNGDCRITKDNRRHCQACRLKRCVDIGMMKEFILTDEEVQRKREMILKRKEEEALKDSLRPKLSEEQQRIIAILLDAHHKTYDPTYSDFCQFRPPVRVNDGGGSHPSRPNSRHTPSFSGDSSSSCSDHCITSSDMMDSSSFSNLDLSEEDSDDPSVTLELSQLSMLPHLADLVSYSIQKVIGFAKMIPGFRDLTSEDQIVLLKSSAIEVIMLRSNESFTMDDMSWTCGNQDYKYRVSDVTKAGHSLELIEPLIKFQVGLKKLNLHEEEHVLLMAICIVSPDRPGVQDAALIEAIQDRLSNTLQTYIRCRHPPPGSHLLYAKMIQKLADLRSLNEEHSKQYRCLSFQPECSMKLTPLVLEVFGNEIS
SMILES,Potency [1],activation [2],outcome [3],Potency [4],Potency [5],max response [6],max response [7],activation [8],activation [9],activation [10],max response [11],Potency [12],max response [13],max response [14],Potency [15],max response [16],Potency [17],Potency [18],outcome [19],Potency [20]
CNC(=S)S,inactive,-6.24% (inactive),inactive,inactive,inactive,-10.7%,-13.7% (inactive),-4.42% (inactive),-2.14% (inactive),0.794% (inactive),-2.07% (inactive),inactive,-4.46% (inactive),-18% (inactive),inactive,0.745% (inactive),,,,
CNC(=O)Oc1cc(C)c(SC)c(C)c1,,13.5% (inactive),inactive,inactive,,,,-3.45% (inactive),-0.568% (inactive),0.0661% (inactive),0.9% (inactive),inactive,-13.2% (inactive),,inactive,,25.1 µM (active),inactive,inactive,inactive
CCOP(=S)(NC(C)C)Oc1ccccc1C(=O)OC(C)C (configuration not stated),inactive,-0.106% (inactive),inactive,inactive,,-9.07%,-31.4% (inactive),2.9% (inactive),,4.48% (inactive),-0.429% (inactive),inactive,-14.9% (inactive),-18.9% (inactive),inactive,,,inactive,inactive,inactive
C#CCN1C(=O)COc2cc(F)c(N3C(=O)C4=C(CCCC4)C3=O)cc21,,-6.94% (inactive),inactive,inactive,inactive,5.82%,-8.58% (inactive),,-1.45% (inactive),0.764% (inactive),-2.95% (inactive),inactive,-24.6% (inactive),-11.7% (inactive),inactive,6.57% (inactive),inactive,inactive,inactive,inactive
O=C(O)C(F)(F)C(F)(F)C(F)(F)C(F)(F)C(F)(F)F,inactive,4.09% (inactive),inactive,inactive,inactive,3.1%,-23% (inactive),-4.82% (inactive),,0.455% (inactive),4.72% (inactive),,3.24% (inactive),-9.96% (inactive),inactive,2.05% (inactive),,,inactive,inactive
Nc1cnn(-c2ccccc2)c(=O)c1Cl,inactive,-1.22% (inactive),inactive,inactive,inactive,-1.68%,-7.65% (inactive),-0.0509% (inactive),-0.283% (inactive),6.85% (inactive),-1.54% (inactive),inactive,,-10.4% (inactive),inactive,4.89% (inactive),,inactive,inactive,inactive
COC(=O)c1sccc1S(=O)(=O)NC(=O)Nc1nc(C)nc(OC)n1,inactive,-2.71% (inactive),inactive,inactive,inactive,-1.17%,-14.7% (inactive),-3.25% (inactive),-1.57% (inactive),0.948% (inactive),-0.482% (inactive),inactive,2.61% (inactive),-12% (inactive),inactive,3.77% (inactive),,inactive,inactive,inactive
